Assay [1] is described as follows: Primary qHTS for inhibitors of nuclear receptor binding SET domain protein 2 (NSD2) in an isogenic RCH-ACV NSD2 p.E1099K mutant (9B) (AID 1645876; further: nearly all actives have a fitted effect of over 70% in size; on activity change, negative = viability loss: on the % scale 0 is the no-effect control and ±100 the full control effect). (In general: Quantitative high-throughput screening tests each substance at several concentrations.)
Assay [2] in a line: Primary qHTS for inhibitors of nuclear receptor binding SET domain protein 2 (NSD2) in an RCH-ACV wild type WT cells (2C) (AID 1645877). Further: nearly all actives have a fitted effect of over 70% in size. On activity change, negative = cell killing: on the % scale 0 is the no-effect control and ±100 the full control effect.
For assay [3], the target named is Rap guanine nucleotide exchange factor 3 (Homo sapiens) (UniProt O95398). Nature of the assay: Confirmatory qHTS for antagonist of cAMP-regulated guanine nucleotide exchange factor 3 (EPAC1) (AID 1645880). Further: nearly all actives have a fitted effect of over 55% in size. The essentials:
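Released BODIPY-GDP fluoresces less than Rap1-bound BODIPY-GDP; the signal is followed at 480/540 nm at 5-min intervals over 30 min, after 5 min at room temperature. Reactions contain 100 nM EPAC1, 250 nM RAP1B-BODIPY-GDP and 50 uM GDP; results are normalized to ATA and DMSO.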

Assay [4] shares this target. As to the kind of experiment: Confirmatory qHTS for agonist of cAMP-regulated guanine nucleotide exchange factor 3 (EPAC1) (AID 1645881). Further: nearly all actives have a fitted effect of over 75% in size.
The target in assay [5] is Rap guanine nucleotide exchange factor 4 (Homo sapiens) (UniProt Q8WZA2). As to the kind of experiment: Confirmatory qHTS for agonist of cAMP-regulated guanine nucleotide exchange factor 4 (EPAC2) (AID 1645884).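 Further: nucleotide exchange releases bodipy-GDP from Rap1 and this lowers its fluorescence; nearly all actives have a fitted effect of over 65% in size.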
Rap guanine nucleotide exchange factor 4 (Homo sapiens), sequence (Q8WZA2 whole entry, looked up): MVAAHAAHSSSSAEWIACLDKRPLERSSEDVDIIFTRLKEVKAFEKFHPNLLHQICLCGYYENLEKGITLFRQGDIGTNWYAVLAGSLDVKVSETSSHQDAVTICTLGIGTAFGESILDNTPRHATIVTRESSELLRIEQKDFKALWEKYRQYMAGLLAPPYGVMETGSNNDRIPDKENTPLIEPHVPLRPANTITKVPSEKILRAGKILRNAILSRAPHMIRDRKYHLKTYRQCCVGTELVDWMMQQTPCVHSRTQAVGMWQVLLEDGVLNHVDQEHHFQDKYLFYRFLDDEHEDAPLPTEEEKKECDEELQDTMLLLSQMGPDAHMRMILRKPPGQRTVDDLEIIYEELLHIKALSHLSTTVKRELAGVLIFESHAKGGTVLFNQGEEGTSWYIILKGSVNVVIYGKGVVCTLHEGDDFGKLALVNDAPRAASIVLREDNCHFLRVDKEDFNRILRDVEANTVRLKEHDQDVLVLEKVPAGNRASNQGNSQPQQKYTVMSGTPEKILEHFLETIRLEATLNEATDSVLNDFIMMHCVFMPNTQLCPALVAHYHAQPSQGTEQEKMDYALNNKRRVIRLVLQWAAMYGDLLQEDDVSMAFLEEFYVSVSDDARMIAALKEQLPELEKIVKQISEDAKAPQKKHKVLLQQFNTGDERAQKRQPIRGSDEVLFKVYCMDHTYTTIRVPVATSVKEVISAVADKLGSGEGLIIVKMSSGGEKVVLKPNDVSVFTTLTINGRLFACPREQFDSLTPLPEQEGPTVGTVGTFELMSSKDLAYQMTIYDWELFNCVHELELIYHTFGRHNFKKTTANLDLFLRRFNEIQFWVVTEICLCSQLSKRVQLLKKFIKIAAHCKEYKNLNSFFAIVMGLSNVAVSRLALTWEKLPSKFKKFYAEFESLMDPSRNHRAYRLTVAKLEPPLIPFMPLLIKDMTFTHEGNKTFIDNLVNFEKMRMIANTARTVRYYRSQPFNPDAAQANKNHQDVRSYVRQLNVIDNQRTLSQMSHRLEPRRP
Assay [6] shares this target. As to the kind of experiment: Confirmatory qHTS for antagonist of cAMP-regulated guanine nucleotide exchange factor 4 (EPAC2) (AID 1645885). Further: nearly all actives have a fitted effect of over 25% in size.

Where “and” joins values, the source holds several entries; their conditions need not be identical. Equal values may be shown once. Records with an inconclusive call do not appear. Values without a mark were called inactive. Calls of active or inactive are those of the source. The call rests on the fitted dose curve; in most records, active means well fitted curve in the direction sought with a large enough effect; inconclusive means small, poorly fitted or top-dose-only effect, or another doubt; inactive means no such curve, though single readings can be large; an effect the other way counts as inactive or inconclusive.
Potency means the concentration at half of the fitted maximal effect.

Rap guanine nucleotide exchange factor 3 (Homo sapiens), sequence (O95398 whole entry, looked up): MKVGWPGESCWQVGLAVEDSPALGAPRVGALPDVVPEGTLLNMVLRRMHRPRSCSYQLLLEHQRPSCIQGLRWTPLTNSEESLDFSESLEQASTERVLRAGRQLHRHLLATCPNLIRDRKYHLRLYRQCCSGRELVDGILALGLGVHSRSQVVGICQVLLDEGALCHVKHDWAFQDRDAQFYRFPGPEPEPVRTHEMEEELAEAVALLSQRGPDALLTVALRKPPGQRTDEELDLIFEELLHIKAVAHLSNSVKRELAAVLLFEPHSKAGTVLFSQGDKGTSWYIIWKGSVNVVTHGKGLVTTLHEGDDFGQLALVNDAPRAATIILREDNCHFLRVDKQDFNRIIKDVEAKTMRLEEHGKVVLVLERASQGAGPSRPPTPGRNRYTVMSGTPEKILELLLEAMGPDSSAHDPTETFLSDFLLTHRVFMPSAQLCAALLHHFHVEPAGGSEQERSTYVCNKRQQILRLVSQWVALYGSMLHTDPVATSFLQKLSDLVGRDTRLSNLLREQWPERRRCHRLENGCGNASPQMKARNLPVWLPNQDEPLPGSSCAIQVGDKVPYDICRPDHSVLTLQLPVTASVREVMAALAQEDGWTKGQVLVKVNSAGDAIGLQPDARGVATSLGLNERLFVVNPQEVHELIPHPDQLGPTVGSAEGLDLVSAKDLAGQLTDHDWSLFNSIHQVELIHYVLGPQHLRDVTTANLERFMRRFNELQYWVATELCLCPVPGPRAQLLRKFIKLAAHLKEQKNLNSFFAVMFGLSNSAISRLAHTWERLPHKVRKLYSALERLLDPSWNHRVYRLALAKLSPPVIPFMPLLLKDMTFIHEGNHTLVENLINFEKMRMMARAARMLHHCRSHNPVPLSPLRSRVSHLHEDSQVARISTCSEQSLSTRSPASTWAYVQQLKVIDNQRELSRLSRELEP

Regarding `CCCCN(CCCC)C(C(N)=O)c1ccc(OC)cc1` (configuration not stated), the Potency entry in assay [1] and in assay [2] was “inactive” in each case.

Take `CCOc1ccc(NS(=O)(=O)c2ccc(N)cc2)nn1`: the Potency result in assay [1] and in assay [2] was “inactive” in each case.

Consider `CCCC(CCC)(C(=O)OCC)C(=O)OCC`, for which the Potency entry in assay [1] and in assay [2] was “inactive” throughout.

As to `CCCCCCCCCCCC[N+](C)(C)Cc1ccccc1`, the Potency in assay [1] and in assay [2] was 0.473 µM (active) in each case.

Turning to `CN1C(=O)CC(C)(c2ccccc2)C1=O` (configuration not stated), the Potency result in assay [1] and in assay [2] was “inactive” each time.

Take `COC(=O)CCCCC(CCSS/C(CCO)=C(\C)N(C=O)Cc1cnc(C)nc1N)SC(C)=O` (configuration not stated): the Potency entry in assay [1] and in assay [2] was “inactive” each time.

As for `CC(=O)OCC[N+](C)(C)C`, the Potency entry in assay [1] and in assay [2] was “inactive” throughout.

Take `CCN(CC)CC(=O)Nc1c(C)cccc1C(=O)OC`: the Potency entry in assay [1] and in assay [2] was “inactive” each time.

Consider `C/C(=C1\CCOC(=O)S1)N(C=O)Cc1cnc(C)nc1N`, for which the Potency result in assay [1] and in assay [2] was “inactive” each time.

As for `CC(NN)c1ccccc1` (configuration not stated), the Potency entry in assay [1] and in assay [2] was “inactive” throughout.

In the case of `Cc1c(F)cc2c(=O)c(C(=O)O)cn3c2c1CCC3C` (configuration not stated), the Potency entry in assay [1] and in assay [2] was “inactive” throughout.

On to `OC1(c2ccc(Cl)c(C(F)(F)F)c2)CCN(CCCC(c2ccc(F)cc2)c2ccc(F)cc2)CC1`, for which the Potency in assay [1] was 4.22 µM (active) and 3.25 µM (active); in assay [2], 4.73 µM (active) and 4.59 µM (active).

In the case of `Cc1cnc(NS(=O)(=O)c2ccc(N)cc2)nc1`, the Potency result in assay [1] and in assay [2] was “inactive” throughout.

For the molecule `COC(=O)/C=C(/C)N`, the Potency entry in assay [1] and in assay [2] was “inactive” throughout.

`O=C1Nc2cc(Cl)ccc2Oc2ccccc21`: the Potency entry in assay [1] and in assay [2] was “inactive” in each case.

For `Cc1onc(-c2c(Cl)cccc2Cl)c1C(=O)Cl`, the Potency entry in assay [1] and in assay [2] was “inactive” throughout.

In the case of `CN1C(CSCC(F)(F)F)Nc2cc(Cl)c(S(N)(=O)=O)cc2S1(=O)=O` (configuration not stated), the Potency entry in assay [1] and in assay [2] was “inactive” throughout.

For `CC(=O)c1cc2ccccc2s1`, the Potency result in assay [1] and in assay [2] was “inactive” each time.

`CC(=O)N(CC(O)CO)c1c(I)c(C(=O)NCCO)c(I)c(C(=O)NCC(O)CO)c1I` (configuration not stated): the Potency entry in assay [1] and in assay [2] was “inactive” each time.

`Cc1ccccc1C(=O)N1CC/C(=N\OS(=O)(=O)O)c2ccc(Cl)cc21`: the Potency result in assay [1] and in assay [2] was “inactive” each time.

With `O=C(O)CCCC[P+](c1ccccc1)(c1ccccc1)c1ccccc1`, the Potency entry in assay [1] and in assay [2] was “inactive” in each case.

On to `Cc1cccc(C)c1NC(=O)c1cc(S(N)(=O)=O)c(Cl)cc1O`, for which the Potency result in assay [1] and in assay [2] was “inactive” each time.

Consider `CC(C)(C)NCC(O)COc1ccccc1OCC1CCCO1` (configuration not stated), for which the Potency result in assay [1] and in assay [2] was “inactive” throughout.

With `N#Cc1cc(NC(=O)C(=O)O)c(Cl)c(NC(=O)C(=O)O)c1`, the Potency entry in assay [1] and in assay [2] was “inactive” throughout.

As for `Fc1ccc(C(c2ccc(F)cc2)N2CCNCC2)cc1`, the Potency entry in assay [1] and in assay [2] was “inactive” each time.

As for `O=C(O)[C@@H](O)[C@H](O)[C@H](O)[C@@H](O)C(=O)O`, the Potency entry in assay [1] and in assay [2] was “inactive” each time.

With `CN1CCC(Nc2ncc3ncnc(Nc4ccc(F)c(Cl)c4)c3n2)CC1`, the Potency in assay [1] was 15 µM (active); in assay [2], 11.9 µM (active).

Take `C[C@H]1C[C@@H]2[C@H]([C@@H](O)C[C@@]3(C)[C@H]2CC[C@]3(O)C(=O)CO)[C@@]2(C)C=CC(=O)C=C12`: the Potency entry in assay [1] is “inactive”. For the same molecule, the Potency in assay [2] is 26.6 nM (active) and 74.2 nM (active).

As to `CC(=O)OCC(=O)Nc1cc(C#N)cc(NC(=O)COC(C)=O)c1Cl`, the Potency result in assay [1] and in assay [2] was “inactive” in each case.

Turning to `CCN1CCN(C(=O)N[C@@H](C(=O)N[C@@H]2C(=O)N3[C@@H]2SC(C)(C)[C@H]3C(=O)O)c2ccccc2)C(=O)C1=O`, the Potency entry in assay [1] and in assay [2] was “inactive” each time.

As to `CCOC(=O)c1ccc(O)c(O)c1`, the results for the Potency in assay [1] and in assay [2] were 9.44 µM (active) and 13.3 µM (active), respectively.

On to `CC1CN(c2cc3c(cc2F)c(=O)c(C(=O)O)cn3-c2ccc(F)cc2F)CCN1` (configuration not stated), for which, in assay [1], the activity change, negative = viability loss is 4.46% [at 4.96 µM]. The activity change, negative = cell killing in assay [2] was -0.258% [at 4.96 µM].

Consider `CC(C)C(=O)OCc1cccc(OC(=O)[C@@H]2N3C(=O)[C@@H](NC(=O)Cc4ccccc4)[C@H]3SC2(C)C)c1`, for which the Potency result in assay [1] and in assay [2] was “inactive” in each case.

For `CCCc1ccc(OCC(=O)N2CCN(C(=O)COc3ccc(CCC)cc3OC)CC2)c(OC)c1`, the Potency entry in assay [1] and in assay [2] was “inactive” each time.

Take `CCC(=O)O[C@H]1[C@H](O[C@@H]2[C@@H](C)[C@H](O[C@H]3C[C@@](C)(OC)[C@@H](O)[C@H](C)O3)[C@@H](C)C(=O)O[C@H](CC)[C@@](C)(O)[C@H](O)[C@@H](C)C(=O)[C@H](C)C[C@@]2(C)O)O[C@H](C)C[C@@H]1N(C)C`: the Potency result in assay [1], in assay [2], in assay [4] and in assay [5] was “inactive” in each case. Moreover, the results for the Potency in assay [3] and in assay [6] were 12.5 µM (active) and 17.5 µM (active), respectively.

Consider `CCOC(=O)c1ccc(NC(=O)CN2CCCCC2)cc1`, for which the Potency result in assay [1] and in assay [2] was “inactive” each time.

Consider `COC(=O)C1=C(C)NC(C)=C(C(=O)OCCc2ccc(N3CCN(C(c4ccccc4)c4ccccc4)CC3)cc2)C1c1cccc([N+](=O)[O-])c1` (configuration not stated), for which the Potency entry in assay [1] and in assay [2] was “inactive” in each case.

Take `CN(C)C(=O)CNC(=O)Cc1ccccc1`: the Potency result in assay [1] and in assay [2] was “inactive” each time.

Consider `O=C(CCCCC(=O)Nc1c(I)cc(I)c(C(=O)O)c1I)Nc1c(I)cc(I)c(C(=O)O)c1I`, for which the Potency entry in assay [1] and in assay [2] was “inactive” in each case.

As to `Cc1ccc2c(Cl)cc(Cl)c(O)c2n1`, the Potency entry in assay [1] and in assay [2] was “inactive” each time.

Consider `CC(C)Cc1ccc(C(C)C(=O)OCc2ccccn2)cc1` (configuration not stated), for which the Potency result in assay [1] and in assay [2] was “inactive” in each case.

For `Nc1ccc2cc3ccc(N)cc3nc2c1`, the Potency in assay [1] is 2.37 µM (active); in assay [2], 1.68 µM (active); in assay [4], 17.7 µM (active); in assay [5], 22.3 µM (active). Besides, the Potency result in assay [3] and in assay [6] was “inactive” each time.

The values above are taken from PubChem BioAssay (NCATS).
